Screening results (PubChem)
APEX1 inh: inhibitors of human APE1 endonuclease | recombinant APE1, TAMRA/BHQ-2 abasic DNA cleavage fluorescence | Potency, µM (top dose mostly 65.8 µM), without a hit: at the top dose activity change, negative = inhibition, usual class: inhibitors | 350,000 compounds, 0.35% hits;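 also: plate controls were vehicle for no effect and reference inhibitor for full effect; nearly all actives have a fitted effect of over 55% in size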
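Measures dequenching upon AP-site incision of a 5'-TAMRA/3'-BHQ-2 THF-containing duplex, 50 nM; human APE1 0.75 nM after 15 min room-temperature exposure to compound; kinetic three-point read at one-minute spacing.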
Pol iota inh: inhibitors of human DNA polymerase iota; Q9UNA4; Pol iota fluorescent replication assay, 10 min; Potency, µM (doses to about 115 µM), for the others: at the top dose activity, negative = inhibition, actives largely listed as inhibitors; 390,000 compounds, 1% hits; AID 588590
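Fluorescent replication assay read twice, at 0 min and 10 min after adding 50 nM (final) substrate. Enzyme (10 nM) and compounds were first incubated 15 min at room temperature; enzyme-free buffer wells were negative controls.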
POLH inh: blocks human DNA polymerase eta activity; Q9Y253; recombinant Pol eta, fluorescent DNA replication assay; Potency, µM (titrated, usually from 114 µM), without a hit: at the top dose activity change, negative = inhibition, usual class: inhibitors; 390,000 compounds, 1.2% hits; also: % is scaled to controls: 0 for no effect and ±100 for the full control effect
Target sequence (Q9Y253 whole entry, looked up): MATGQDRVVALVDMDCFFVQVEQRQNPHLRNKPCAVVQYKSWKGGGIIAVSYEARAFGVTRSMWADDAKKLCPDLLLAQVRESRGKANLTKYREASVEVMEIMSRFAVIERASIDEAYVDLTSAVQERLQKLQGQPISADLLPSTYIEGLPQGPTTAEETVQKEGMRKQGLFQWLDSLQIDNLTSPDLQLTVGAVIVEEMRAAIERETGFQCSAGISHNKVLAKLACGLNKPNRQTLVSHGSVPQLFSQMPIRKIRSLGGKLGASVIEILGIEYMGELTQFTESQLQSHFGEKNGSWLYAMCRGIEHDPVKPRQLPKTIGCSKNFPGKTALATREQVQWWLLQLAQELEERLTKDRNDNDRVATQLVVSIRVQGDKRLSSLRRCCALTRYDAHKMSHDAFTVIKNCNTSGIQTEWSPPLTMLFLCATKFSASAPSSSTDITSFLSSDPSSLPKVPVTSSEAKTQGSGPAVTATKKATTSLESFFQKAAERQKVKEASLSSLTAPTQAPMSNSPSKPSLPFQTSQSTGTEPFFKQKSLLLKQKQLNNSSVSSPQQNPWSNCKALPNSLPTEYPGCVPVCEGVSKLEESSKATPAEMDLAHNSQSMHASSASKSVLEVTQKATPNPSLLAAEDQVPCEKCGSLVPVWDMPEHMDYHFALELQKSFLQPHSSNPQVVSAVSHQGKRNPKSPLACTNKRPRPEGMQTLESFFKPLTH
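Pol eta (10 nM) was preincubated with compounds for 15 min at room temperature, after which fluorescent replication substrate (50 nM final) was added to start the reaction. Fluorescence was read kinetically at 0 and 10 min.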
GLS inhibitor: glutaminase GLS (human) inhibition. 410,000 compounds, 0.21% hits. Potency, µM (titrated, usually from 45.5 µM), without a hit: top-dose activity change, negative = inhibition, usual class: inhibitors. GLS enzymatic activity, qHTS titration; also: % is scaled to controls: 0 for no effect and ±100 for the full control effect
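hKGA in 45 mM KH2PO4 (pH 8.2), 0.02% Tween-20 with compound, then 1mM L-Glutamine (stock as added) plus glutamate oxidase/HRP/Amplex red coupling mix. Fluorescence read initially and after 30 min at RT; signal change reflects glutamate formation.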
POLK inh: DNA polymerase kappa (human) inhibition; 400,000 compounds, 0.53% hits; purified Pol kappa, fluorescent DNA synthesis assay, 10 min; Potency, µM (titrated, usually from 107 µM), for inactives: at the highest dose activity, negative = inhibition, actives largely listed as inhibitors; Q9UBT6; also: % is scaled to controls: 0 for no effect and ±100 for the full control effect
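Kinetic fluorescence screen: compound preincubated 15 min RT with 10 nM enzyme; 50 nM substrate (final) initiates; reads at 0/10 min.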
Pol beta inh: blocks human DNA polymerase beta activity | Potency, µM (series often up to 114 µM), for the others: at the highest dose activity change, negative = inhibition, actives largely listed as inhibitors | Pol beta primer extension/strand displacement, fluorescence kinetic | P06746 | 340,000 compounds, 1.3% hits | AID 485314; also: % is scaled to controls: 0 for no effect and ±100 for the full control effect
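Enzyme-only controls used 10 nM Pol beta; buffer lacking enzyme served as negative control. Compound preincubated 15 min, then 50 nM substrate added; 0 and 10 min reads at room temperature.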
An asterisk follows results filed as active; u = inconclusive; x = not tested or not shown; [ ] = remark or other dose. Shown are actives, neighbours in structure and some others; about 2.4% of the full set was active somewhere. Calls follow the shape of the dose curve; as a rule, active = well fitted curve in the direction sought with a large enough effect; inconclusive = small, poorly fitted or top-dose-only effect, or another doubt; inactive = no such curve, though single readings can be large; an effect the other way counts as inactive or inconclusive. Potency is read from the fitted curve at half-maximal effect.

SMILES | APEX1 inh | Pol iota inh | POLH inh | GLS inhibitor | POLK inh | Pol beta inh
O=[N+]([O-])c1ccc(Nc2ccccn2)c([N+](=O)[O-])c1 | 14.6% | 21.0% | -0.9% | 6.4% | -3.0% | 8.1%
Cc1ccc(NC(=O)CSc2nc(-c3ccco3)nc3cc(=O)[nH]n23)cc1 | x | u | -8.3% | -2.8% | -25.8% | 50.1µM*
Cn1c(N)c(C(=O)COC(=O)C2Cc3ccccc3CN2S(C)(=O)=O)c(=O)n(C)c1=O (stereo unspecified) | x | x | 12.6µM* | -15.7% | x | x
CC/C=C\[C@H](O)[C@H](O)C1=C(C)C(=O)[C@]2(O1)C(=O)N[C@@](OC)(C(=O)c1ccccc1)C2O (stereo partly specified) | u | u | 0.8% | -1.3% | u | 35.5µM*
Nc1cccc2c1C(=O)N(C(=O)/C=C/c1cccc(Br)c1)C2=O | 8.3% | 11.2µM* | u | -63.7% | -8.1% | 9.4%
Oc1cccc(CN2CCOCC2)c1O | x | 20µM* | 1.7% | -20.4% | 28.2µM* | x
O=C(CSc1nnc(CNc2ccc(F)cc2)n1CC1CCCO1)Nc1ccccc1 (stereo unspecified) | 3.5% | 11.8% | -2.4% | 17.0% | -3.1% | -17.6%
O=C(CN1C(=O)S/C(=C/c2cccs2)C1=O)N1CCCC1 | 9.4% | 9.9% | -11.5% | 0.2% | -9.7% | x
O=C(NCc1ccco1)c1sc(=S)n2c1[nH]c(=O)c1ccccc12 | -5.9% | u | 22.4µM* | u | u | 50.1µM*
CNc1ccc(Br)cc(C(=O)/C=C/c2ccc(OC)cc2)c1=O | u | u | u | 72.0% | -17.1% | 28.2µM*
O=C(COc1ccccc1[N+](=O)[O-])Nc1cc(C(=O)O)cc(C(=O)O)c1 | 4.3% | 57.1% | -11.0% | 0.4% | -12.0% | -11.6%
O=[N+]([O-])c1ccc(/C=N/Nc2nc3ccccc3o2)cc1 | 10.8% | -1.2% | -0.5% | -7.2% | -2.7% | 44.7µM*
CC(Cc1c[nH]c2ccccc12)C(=O)O (stereo unspecified) | u | 9.7% | 3.3% | 18.6% | u | 7.08µM*
Cc1c(OCC(=O)NC(Cc2c[nH]c3ccc(O)cc23)C(=O)O)ccc2c3c(c(=O)oc12)CCC3 (stereo unspecified) | -10.4% | u | u | u | -18.7% | -9.6%
Cc1ccc(/C=C2\SC(=S)N(c3cccnc3)C2=O)cc1 | -1.8% | -2.8% | 4.1% | -2.4% | 2.8% | -0.3%
COc1ccc(C(=O)COC(=O)/C=C/c2ccccc2)c(OC)c1 | -13.1% | 35.5µM* | 39.8µM* | 4.7% | 44.7µM* | x
COc1ccc(NC(=O)CSc2ncnc3sc(C)cc23)cc1 | 10.6% | 45.6% | -13.0% | -0.7% | -12.8% | 28.7%
O=C(Nc1ccccc1)N(C1=NCCCCS1)c1cccc2ccccc12 | -8.2% | -13.8% | -13.1% | -9.5% | -1.9% | 14.9%
CC1CCCCC12NC(=O)N(Cc1cc(=O)n3ccsc3n1)C2=O (stereo unspecified) | u | 79.4µM* | -3.8% | 11.9% | -13.0% | u
COC(=O)c1ccccc1NC(=O)CSc1nc(O)c(-c2ccccc2)c(=O)[nH]1 | -1.0% | 84.1% | u | 67.5% | -18.6% | u
COc1ccc(CN2[C@@H](CC(C)=O)c3ccc(/C=C/C(C)=O)cc3S2(=O)=O)cc1 | x | u | u | 7.4% | -1.3% | x
COC(=O)C[C@H]1c2ccccc2S(=O)(=O)N1c1cccc(OC)c1 | x | 24.9% | -13.8% | 3.9% | 8.0% | x
N#CCC(=O)Nc1ccc(C(=O)NNC(=S)NC2CCCCC2)cc1 | 6.3% | 17.6% | -12.2% | 17.8µM* | -4.7% | x
O=C(N=NC(=O)c1ccco1)c1ccc2c(O)n(N3C(=O)c4ccccc4C3=O)c(O)c2c1 | 1.0% | -12.7% | u | 6.9% | -14.8% | 44.7µM*
CCCCC1=CC2=CC(=O)C(C)(OC(=O)CC)C(=O)C2=CN1Cc1ccc2c(c1)OCO2 (stereo unspecified) | 0.9%[12.4 µM] | 12.4% | -3.2% | -2.7% | -16.7% | -20.6%
SMILES | APEX1 inh | Pol iota inh | POLH inh | GLS inhibitor | POLK inh | Pol beta inh
COc1ccc(-c2c(C#N)c(N)nc3c2CCc2ccccc2-3)cc1OC | -3.7% | -5.2% | -20.9% | 6.6% | -7.1% | -2.4%
CC1=CN2C(=N)/C(=C/c3ccco3)C(=O)N=C2S1 | 6.7% | -19.2% | u | -3.7% | -20.7% | u
CC1(S(=O)(=O)O)CC(=O)c2ccccc2C1=O (stereo unspecified) | -10.7% | 6.31µM* | u | -2.2% | -16.4% | u
COc1ccc(C(=O)COC(=O)c2cccnc2Cl)c(OC)c1 | -16.5% | 39.8µM* | 50.1µM* | -6.5% | u | 12.6µM*
CCCCCNC(=O)c1ccc2c(=O)[nH]c3c(C(=O)NCC4CCCO4)sc(=S)n3c2c1 (stereo unspecified) | u | -18.8% | 25.1µM* | u | -44.4% | -7.6%
Nc1c(N2CCOCC2)cc(Cl)c2nonc12 | -5.8% | 3.55µM* | -5.2% | 3.6% | -0.7% | -1.3%
CS(=O)(=O)c1ccc(C(=O)OCC(=O)Nc2cc(C(F)(F)F)ccc2Cl)cc1[N+](=O)[O-] | x | -13.5% | x | x | -24.9% | x
Cn1c(C(=O)N2CCN(c3cccc(C(F)(F)F)c3)CC2)cc2sccc21 | -9.6% | 17.2% | -29.3% | 1.5% | -19.8% | u
OCCn1c(CSc2nnc(-c3ccco3)n2-c2ccccc2)nc2ccc(Cl)cc21 | 1.5% | u | u | -18.7% | 1.7% | 20µM*
CCCCOC(=O)CSc1nc(N)c(C#N)c(-c2ccc(OC)cc2)c1C#N | -8.1% | 10.5% | -13.8% | -1.4% | -5.5% | 15.3%
CC(=O)N1CCc2c(sc(NC(=O)C3CC3)c2-c2nc3ccccc3s2)C1 | u | 47.8% | 25.1µM* | 14.9% | -19.1% | 24.4%
CC(C)(C)c1ccc(OCC(=O)Nc2ccc(S(=O)(=O)Nc3ncccn3)cc2)cc1 | x | 6.3% | 1.4% | 15.1% | -0.8%[60.1 µM] | u
O=C(O)CSc1c2c(nc3cc(C(=O)Nc4cccc(C(F)(F)F)c4)ccc13)CCC2 | 6.3% | u | 39.8µM* | 2.0% | u | u
Cc1ccnc(NC(=O)CCC(=O)c2cccs2)c1 | -9.9% | 20µM* | u | -7.7% | u | x
COc1ccccc1OC(=O)CCc1nc2ccccc2s1 | 0.4% | 15.8µM* | u | -9.1% | u | u
CCc1cc(=O)oc2cc(C)c3c(-c4ccc(F)cc4)coc3c12 | x | -2.1% | -11.9% | 5.9% | -5.6% | 8.7%
Cc1nnc(NC(=O)c2ccc3c(c2)NC(=O)CS3)s1 | -4.2% | -14.3% | -0.2% | -0.8% | -18.2% | x
CCCCN1CC(Br)C(=O)NC1=O (stereo unspecified) | x | 17.6% | -16.4% | -4.2% | 1.6% | x
